Results taken from the supplement of paper PMC7801607.

Columns and labels:
[1] = tested on: CHO; experiment: % viability of CHO cells (MTT); higher = less toxic; details: 48 h
Procedure, shortened: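 Viability was given as a percentage of untreated cells and measured colorimetrically by the tetrazolium (MTT) assay. Before this, CHO cells at 10^6 cells/well in 200 µL attached overnight, then received fresh medium containing compound at 2 or 20 µM for 48 h.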

[2] = tested on: HepG2-A16-CD81; experiment: % inhibition of HepG2 viability (CellTiter-Glo); higher = more toxic; details: 5 µM
[3] = tested on: Plasmodium falciparum NF54 stage IV/V gametocytes; experiment: % inhibition of gametocyte viability (PrestoBlue); higher = more inhibition; details: 48 h
Procedure, shortened: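 Values are percent inhibition of gametocyte viability, normalised to vehicle and kill controls in a single run. Stage IV/V NF54 gametocytes (2% gametocytaemia, 5% haematocrit, 100 µL/well) were held with compound at 1 or 5 µM for 48 h at 37 °C, stationary and hypoxic. Viability was read as 612 nm fluorescence on 70 µL of supernatant after a 2 h incubation with 10 µL PrestoBlue.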

[4] = tested on: Plasmodium falciparum NF54 asexual blood stage; experiment: % inhibition of asexual blood stage proliferation (pLDH); higher = more inhibition; details: 72 h
Procedure, shortened: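 Using 96-well plates, the screen was run twice on separate occasions with Plasmodium falciparum NF54 ring-stage cultures at 1% haematocrit and 2% parasitaemia. Each culture was exposed to compound at 2 or 20 µM for 72 h at 37 °C under a gas mix of 4% CO2, 3% O2 and 93% N2. After incubation, the parasite lactate dehydrogenase assay was read colorimetrically at 620 nm. From this readout, percent inhibition of asexual proliferation was derived against control wells.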

[5] = tested on: Plasmodium falciparum NF54 stage IV/V gametocytes; experiment: % inhibition of gametocyte viability (ATP bioluminescence); higher = more inhibition; details: 24 h
Procedure, shortened: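 Viability of stage IV/V NF54 gametocytes is given as percent inhibition, normalised to control wells in a single run. Gametocytes enriched on density gradients were seeded at 30,000 per well in 96-well plates with compound at 1 or 5 µM and held at 37 °C for 24 h. ATP was then read with the Promega BacTiter Glo bioluminescence system.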

[6] = tested on: Plasmodium falciparum NF54 stage IV/V gametocytes; experiment: % inhibition of gametocyte viability (luciferase reporter); higher = more inhibition; details: 48 h
Procedure, shortened: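 Percent inhibition was normalised to controls from a single run. Stage IV/V gametocytes of the NF54-Pfs16-GFP-Luc line, at 2% gametocytaemia and 2% haematocrit, were exposed to compound at 1 or 5 µM for 48 h at 37 °C under stationary, hypoxic conditions. Luminescence was then read from 30 µL lysate mixed with 30 µL Promega luciferin substrate on a GloMax-Multi+ reader with 10 s integration.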

[7] = tested on: Plasmodium berghei ANKA liver stage in HepG2-A16-CD81; experiment: % inhibition of liver stage parasite viability (luciferase); higher = more inhibition; details: 5 µM; 48 h
Protocol: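 Single-concentration screen of the MMV Pandemic Response Box. P. falciparum NF54 asexual blood stages: pLDH assay, 72 h at 37 °C, 2 and 20 µM, n=2. Stage IV/V gametocytes (NF54): luciferase reporter (NF54-Pfs16-GFP-Luc, 48 h), ATP bioluminescence (24 h) and PrestoBlue (48 h) at 1 and 5 µM, n=1. P. berghei liver stage (luciferase in HepG2-A16-CD81, 48 h post infection) at 5 µM, n=4. All normalised to DMSO and kill controls as % inhibition.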
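For % inhibition of HepG2 viability (CellTiter-Glo) in this document: HepG2-A16-CD81 hepatoma cells plated as in the liver-stage assay but without sporozoites, with DMSO wells as negative and 25 µM puromycin as positive control.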

| Structure (SMILES) | % viability of CHO cells ([1]; 2 µM) [%] | % viability of CHO cells ([1]; 20 µM) [%] | % inhibition of HepG2 viability [2] [%] | % inhibition of gametocyte viability ([3]; 1 µM) [%] | % inhibition of gametocyte viability ([3]; 5 µM) [%] | % inhibition of asexual blood stage proliferation ([4]; 2 µM) [%] | % inhibition of asexual blood stage proliferation ([4]; 20 µM) [%] | % inhibition of gametocyte viability ([5]; 1 µM) [%] | % inhibition of gametocyte viability ([5]; 5 µM) [%] | % inhibition of gametocyte viability ([6]; 1 µM) [%] | % inhibition of gametocyte viability ([6]; 5 µM) [%] | % inhibition of liver stage parasite viability [7] [%] |
| --- | --- | --- | --- | --- | --- | --- | --- | --- | --- | --- | --- | --- |
| CCCCc1ccc(S(=O)(=O)Nc2cc(C)on2)cc1 | 106 | 124 | 15.2 | 18 | 10.4 | 84.8 | 64.2 | 2.13 | < 0 | < 0 | < 0 | 40.7 |
| COC(=O)Nc1nc2cc(S(=O)c3ccccc3)ccc2[nH]1 (stereo not drawn) | 118 | 78 | 12.1 | 10.1 | 11.8 | 8.21 | 7.99 | 1.75 | < 0 | < 0 | < 0 | 9.84 |
| COc1ccccc1NC(=O)c1ccccc1Sc1ccc([N+](=O)[O-])cc1 | 85.2 | 108 | -1.52 | 17.1 | 14.1 | -1.69 | 81 | 7.24 | 1.71 | 3.21 | 8.85 | 27 |
| Clc1cc(Cl)c2c(c1)CCc1ccccc1C2n1ccnc1 (stereo not drawn) | 100 | 76.3 | 26.4 | 64.7 | 76.1 | 94.1 | 89.5 | 25.2 | 75.4 | < 0 | 81.4 | 53.2 |
| COc1ccc(C)cc1NC(=O)c1ccc(S(=O)(=O)N2CCCCC2)cc1 | 128 | 156 | 6.14 | 0.335 | 3.85 | 1.42 | 32.8 | < 0 | < 0 | < 0 | < 0 | 30 |
| CCOc1ccc(/C=N/NC(=O)C2CC2c2ccc(C(C)(C)C)cc2)cc1OCC (stereo not drawn) | 96.4 | 63.6 | -8.74 | < 0 | 1.6 | 18.7 | 37.8 | < 0 | < 0 | 17.9 | < 0 | 11.3 |
| COc1ccc(C2CNC(=O)C2)cc1OC1CCCC1 (stereo not drawn) | 95.4 | 125 | -2.26 | < 0 | 12 | 28.3 | 40.1 | < 0 | < 0 | 8.32 | 7.49 | 29.1 |
| O=C(NO)C1(CS(=O)(=O)c2ccc(Oc3ccc(Cl)cc3)cc2)CCOCC1 | 108 | 76.6 | 7.05 | 22.6 | 28.2 | 28.1 | 34.1 | < 0 | < 0 | 2.48 | < 0 | 35.5 |
| COc1ccc(NS(=O)(=O)c2ccc(Cl)s2)cn1 | 98 | 100 | 6.74 | < 0 | 6.82 | 22.6 | 48.5 | < 0 | < 0 | 4.39 | < 0 | -1.42 |
| O=C(Nc1ccc(F)cc1)c1nn(-c2ccccc2)c(=O)cc1Cl | 110 | 106 | 2.98 | 30.6 | 81 | 35.1 | 98.7 | 2.79 | 5.32 | 29.4 | 91.6 | 3.89 |
| COC(=O)Nc1nc2c(C)cccc2[nH]1 | 101 | 86.1 | -1.33 | < 0 | < 0 | -2.03 | -14 | < 0 | < 0 | < 0 | < 0 | 3.06 |
| CCNC(=O)Nc1cc(-c2ccccc2)c(-c2cncc(C(=O)O)c2)cn1 | 109 | 94 | -1.59 | 19.7 | 30.2 | -11.2 | -0.305 | < 0 | < 0 | < 0 | < 0 | 41.3 |
| Nc1nc(O)c2ncn(COC(CO)CO)c2n1 | 83.5 | 59.2 | 3.01 | < 0 | < 0 | 6.2 | 41.8 | < 0 | 0.568 | 7.58 | < 0 | 7.49 |
| O=C(NCc1ccc(F)cc1)c1c(O)c2ncccc2[nH]c1=O | 121 | 91.5 | 5.33 | < 0 | 20.1 | 54.8 | 31.4 | 3.16 | < 0 | 5.58 | < 0 | 14 |
| CCc1c(OCC2CCC2)c2cc(F)ccc2[nH]c1=O | 78.6 | 52.7 | -2.38 | 14.3 | 2.83 | 26.9 | 36 | 7.14 | < 0 | < 0 | < 0 | 12.7 |
| O=C(Nc1ccc(Cl)c(C(F)(F)F)c1)C(CCCl)C(=O)Nc1ccc(Cl)c(C(F)(F)F)c1 | 84 | 93.6 | 5.66 | < 0 | < 0 | 19.9 | 27.7 | < 0 | < 0 | < 0 | < 0 | 11.8 |
| C=CCc1cc(Cc2cnc(N)nc2N)cc(OC)c1O | 89.2 | 105 | 7.8 | 12.8 | 29.7 | 29.1 | 76.8 | < 0 | < 0 | < 0 | < 0 | 68.4 |
| CNC(=O)C1O[C@@H](n2cnc3c(NCc4cccc(I)c4)nc(Cl)nc32)[C@H](O)[C@@H]1O (stereo partly drawn) | 97.5 | 132 | -10.3 | 12.5 | 24.1 | 33.8 | 63 | < 0 | < 0 | < 0 | < 0 | 19.8 |
| Cc1nc2ccc(Cl)cc2c(-c2ccccc2)c1CC(=O)O | 121 | 61.2 | 6.38 | < 0 | < 0 | 37.6 | 40.5 | < 0 | < 0 | 7.85 | 13.3 | 24.5 |
